Test results taken from PubChem BioAssay (NCATS).
“And” between values parts separate entries of the source, which are not always exact repeats. Equal values may be shown once. Results filed as inconclusive are left out. Unmarked numbers belong to inactive results. The source made the active and inactive calls. Calls follow the shape of the dose curve; as a rule, active = well fitted curve in the direction sought with a large enough effect; inconclusive = small, poorly fitted or top-dose-only effect, or another doubt; inactive = no such curve, though single readings can be large; an effect the other way counts as inactive or inconclusive.

Assay: qHTS Assay for Identifying Gametocytocidal Compounds (AID 743244);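 also: % is scaled to controls: 0 for no effect and ±100 for the full control effect; actives lower the fluorescent signal which means gametocytes are killed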
Details: P. falciparum 3D7 stage III-V gametocytes, alamarBlue, 72 h; max response: hits give low values
Outline: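 3D7 gametocytes, stages III–V, 20,000/well; cpd 72 h, 37 °C/5% CO2; + alamarBlue 24 h; fluor. Ex 525/Em 598.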

SMILES	max response
CCOc1ccc(C(=O)OCCN(CC)CC)cc1	4.91%
CC(O)CCCCn1c(=O)c2c(ncn2C)n(C)c1=O (centres undefined)	-9.87%
Cc1cccc(C)c1NC(=O)CC12CCCN1CCC2	0.37%
O=C(c1ccccc1)C(O)c1ccccc1 (centres undefined)	0.61%
NS(=O)(=O)c1ccc(NC(=O)CCC(=O)O)cc1	-3.82%
CC[N+](CC)(CC(=O)Nc1c(C)cccc1C)Cc1ccccc1	7.32%
C=CCOc1ccccc1OCC(O)CNC(C)C (centres undefined)	5.69%
C[N+]1(C)CCCC(OC(=O)C(O)(c2ccccc2)c2ccccc2)C1 (centres undefined)	8.34%
CCCCCCCCCCC(CO)CCCCCCCC (centres undefined)	-4.55%
CC(=O)Nc1ccc(C(=O)O)cc1	7.86%
COc1ccc(-c2cc(=O)c3c(O)cc(O[C@@H]4O[C@H](CO[C@@H]5O[C@@H](C)[C@H](O)[C@@H](O)[C@H]5O)[C@@H](O)[C@H](O)[C@H]4O)cc3o2)cc1O	-2.29%
Cc1c(I)c(=O)n(-c2ccccc2)n1C	4.77%
OC[C@@H](O)[C@@H](O)[C@H](O)[C@H](O)CO	5.56%
CC(C)(C)NCC(O)COc1cccc2c1CCC(=O)N2 (centres undefined)	15.2%
CN/C(=C\[N+](=O)[O-])NCCSCc1csc(CN(C)C)n1	18.9%
CC(=O)NCc1c(I)c(NC(C)=O)c(I)c(C(=O)O)c1I	12.1%
O=C(OOC(=O)c1ccccc1)c1ccccc1	-8.14%
O=C(O)CCCCC1CCSS1 (centres undefined)	3.67%
FC(F)(F)C(Cl)Br (centres undefined)	-11.3%

SMILES	max response
C[C@@H]1O[C@@H](OC[C@H]2O[C@@H](Oc3c(-c4ccc(O)c(O)c4)oc4cc(O)cc(O)c4c3=O)[C@H](O)[C@@H](O)[C@@H]2O)[C@H](O)[C@H](O)[C@H]1O	3.71%
CC(=O)Nc1cccc(O)c1	5.77%
NCC1CCC(C(=O)Oc2ccc(CCC(=O)O)cc2)CC1 (centres undefined)	9.03%
CCCCCCCCCCCCCCCCCCO	4.31%
CC(C)=CCC[C@@](C)(O)[C@H]1CC=C(C)CC1	10.2%
COc1ccccc1OC(=O)Oc1ccccc1OC	1.99%
N[C@@H](Cc1ccc(O)cc1)C(=O)O	0.124%
COC(=O)c1cccnc1	29%
CC(CSC(=O)c1ccccc1)C(=O)N1C[C@@H](Sc2ccccc2)C[C@H]1C(=O)O (some centres undefined)	2.09%
Cc1ccccc1N=Nc1ccc(N=Nc2c(O)ccc3ccccc23)c(C)c1	7.02%
CN1C(C)(C)CCCC1(C)C	-1.65%
CN1CCCN=C1COC(=O)C(O)(c1ccccc1)C1CCCCC1 (centres undefined)	-2.61%
Cc1ccsc1C(=CCCN1CCC[C@@H](C(=O)O)C1)c1sccc1C	-0.959%
CCc1nnc(NS(=O)(=O)c2ccc(N)cc2)s1	-5.5%
O=C(O)[C@@H]1[C@H]2C[C@H]3c4[nH]c5ccccc5c4CCN3C[C@@H]2CC[C@@H]1O	-6.8%
CCCCCCCC(=O)OCC(O)CO (centres undefined)	0.163%
O=C(O)c1ccc(OCCCOc2ccc(C(=O)O)cc2)cc1	1.74%
NC(=O)NC1NC(=O)NC1=O (centres undefined)	-4.09%

Assay: qHTS assay for cell viability of HEK293 cells (AID 743288); also: % is scaled to controls: 0 for no effect and ±100 for the full control effect; nearly all actives have a fitted effect of over 50% in size
Details: ATP luminescence (CellTiter-Glo), 18 h, hits give low values
Outline: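 Environmental chemicals tested in qHTS format against parental HEK293 cells; 18 h treatment, 37 C; read-out ATP luminescence (CellTiter-Glo), 30 min RT development.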

SMILES	max response
O=C(c1ccccc1)C(O)c1ccccc1 (centres undefined)	0.203% and -6.25%
CC[N+](CC)(CC(=O)Nc1c(C)cccc1C)Cc1ccccc1	-11.2%
CC(=O)Nc1ccc(C(=O)O)cc1	-10.3%
OC[C@@H](O)[C@@H](O)[C@H](O)[C@H](O)CO	-10.6%
O=C(OOC(=O)c1ccccc1)c1ccccc1	-11.7%
O=C(O)CCCCC1CCSS1 (centres undefined)	-11.1% and -8.74%
FC(F)(F)C(Cl)Br (centres undefined)	6.13%
CC(=O)Nc1cccc(O)c1	-4.32%
O=C1C(c2[nH]c3ccccc3c2O)=Nc2ccccc21	1.4%
CCCCCCCCCCCCCCCCCCO	-6.21%

Assay: qHTS assay for cell viability of the p53RE-bla HCT-116 cell line (AID 743292); also: % is scaled to controls: 0 for no effect and ±100 for the full control effect; nearly all actives have a fitted effect of over 55% in size
Details: p53RE-bla HCT-116 viability, ATP luminescence, 16 h; series mostly up to 95 µM
Outline: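 Luminescent ATP quantitation (CellTiter-Glo) served as the viability read-out; reagent was added after 16 h compound exposure at 37 C and read after 30 min at room temperature. Cells: p53RE-bla HCT-116, 4,000 per well.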

SMILES	outcome
O=C(c1ccccc1)C(O)c1ccccc1 (centres undefined)	inactive
CC[N+](CC)(CC(=O)Nc1c(C)cccc1C)Cc1ccccc1	inactive
CC(=O)Nc1ccc(C(=O)O)cc1	inactive
OC[C@@H](O)[C@@H](O)[C@H](O)[C@H](O)CO	inactive
O=C(OOC(=O)c1ccccc1)c1ccccc1	inactive
O=C(O)CCCCC1CCSS1 (centres undefined)	inactive
FC(F)(F)C(Cl)Br (centres undefined)	inactive
CC(=O)Nc1cccc(O)c1	inactive
O=C1C(c2[nH]c3ccccc3c2O)=Nc2ccccc21	inactive

Assay: qHTS assay for measurement of the activity of small molecule inhibitors on Zika virus induced Caspase-3 activity in human iPSC derived neural progenitor cells (hNPCs) (AID 1224857); also: % of control where 0% means no effect; nearly all actives have a fitted effect of over 65% in size
Details: hNPCs ZIKV-induced caspase-3/7, Caspase-Glo luminescence, 6 h; series mostly up to 45.7 µM
Outline: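 Cells were plated at 350 per well and grown 16 to 20 hours. Compound pretreatment lasted one hour, after which ZIKV (2 FFU/cell) was added for 6 hours. Percent inhibition was normalized between uninfected and infected controls.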

SMILES	outcome	activity change, negative = inhibition
CCOc1ccc(C(=O)OCCN(CC)CC)cc1	inactive	
CC(O)CCCCn1c(=O)c2c(ncn2C)n(C)c1=O (centres undefined)	inactive	
Cc1cccc(C)c1NC(=O)CC12CCCN1CCC2	inactive	
O=C(c1ccccc1)C(O)c1ccccc1 (centres undefined)	inactive	
NS(=O)(=O)c1ccc(NC(=O)CCC(=O)O)cc1	inactive	
CC[N+](CC)(CC(=O)Nc1c(C)cccc1C)Cc1ccccc1	inactive	
C=CCOc1ccccc1OCC(O)CNC(C)C (centres undefined)	inactive	
C[N+]1(C)CCCC(OC(=O)C(O)(c2ccccc2)c2ccccc2)C1 (centres undefined)	inactive	
CCCCCCCCCCC(CO)CCCCCCCC (centres undefined)	inactive	
CC(=O)Nc1ccc(C(=O)O)cc1	inactive	
COc1ccc(-c2cc(=O)c3c(O)cc(O[C@@H]4O[C@H](CO[C@@H]5O[C@@H](C)[C@H](O)[C@@H](O)[C@H]5O)[C@@H](O)[C@H](O)[C@H]4O)cc3o2)cc1O	inactive	
Cc1c(I)c(=O)n(-c2ccccc2)n1C	inactive	
OC[C@@H](O)[C@@H](O)[C@H](O)[C@H](O)CO	inactive	
CC(C)(C)NCC(O)COc1cccc2c1CCC(=O)N2 (centres undefined)	inactive	
CN/C(=C\[N+](=O)[O-])NCCSCc1csc(CN(C)C)n1	inactive	
CC(=O)NCc1c(I)c(NC(C)=O)c(I)c(C(=O)O)c1I	inactive	
O=C(OOC(=O)c1ccccc1)c1ccccc1	inactive	
O=C(O)CCCCC1CCSS1 (centres undefined)	inactive	
FC(F)(F)C(Cl)Br (centres undefined)	inactive	

SMILES	outcome	activity change, negative = inhibition
C[C@@H]1O[C@@H](OC[C@H]2O[C@@H](Oc3c(-c4ccc(O)c(O)c4)oc4cc(O)cc(O)c4c3=O)[C@H](O)[C@@H](O)[C@@H]2O)[C@H](O)[C@H](O)[C@H]1O	inactive	
CC(=O)Nc1cccc(O)c1	inactive	
O=C1C(c2[nH]c3ccccc3c2O)=Nc2ccccc21	inactive	
NCC1CCC(C(=O)Oc2ccc(CCC(=O)O)cc2)CC1 (centres undefined)	inactive	
CCCCCCCCCCCCCCCCCCO	inactive	
CC(C)=CCC[C@@](C)(O)[C@H]1CC=C(C)CC1	inactive	
COc1ccccc1OC(=O)Oc1ccccc1OC	inactive	
N[C@@H](Cc1ccc(O)cc1)C(=O)O		4.45% [at 9.06 µM]
COC(=O)c1cccnc1	inactive	
CC(CSC(=O)c1ccccc1)C(=O)N1C[C@@H](Sc2ccccc2)C[C@H]1C(=O)O (some centres undefined)	inactive	
Cc1ccccc1N=Nc1ccc(N=Nc2c(O)ccc3ccccc23)c(C)c1	inactive	
CN1C(C)(C)CCCC1(C)C	inactive	
CN1CCCN=C1COC(=O)C(O)(c1ccccc1)C1CCCCC1 (centres undefined)	inactive	
Cc1ccsc1C(=CCCN1CCC[C@@H](C(=O)O)C1)c1sccc1C	inactive	
CCc1nnc(NS(=O)(=O)c2ccc(N)cc2)s1	inactive	
O=C(O)[C@@H]1[C@H]2C[C@H]3c4[nH]c5ccccc5c4CCN3C[C@@H]2CC[C@@H]1O	inactive	
CCCCCCCC(=O)OCC(O)CO (centres undefined)	inactive	
O=C(O)c1ccc(OCCCOc2ccc(C(=O)O)cc2)cc1	inactive	
NC(=O)NC1NC(=O)NC1=O (centres undefined)	inactive	
